For 25 compounds, Inhibition results are on record in ChEMBL document CHEMBL4296182, “CO-ADD screening of NIH NCI Diversity Set V”.

Molecules are shown by their SMILES. For part of these data: Results with a measured potency or affinity are listed apart.

Assay [1] deals with Staphylococcus aureus. The assay is described as follows: Antibacterial activity against Staphylococcus aureus MRSA ATCC 43300 (CO-ADD:GP_020); MIC in CAMBH media using NBS plates, by Resazurin F(560/590). The settings on record: Concentration 20 uM, ASSAY_TEST Inhibition of Bacterial Growth, detection method Resazurin, Fluorescence (ex560/em590), MEDIA CAMHB, plate type 384well, CORNING #3640, time 18 hr. Format: functional. (In general: Alamar Blue is a resazurin reagent that responds to reducing activity.)

In assay [2] the test system is Acinetobacter baumannii. Description: Antibacterial activity against Acinetobacter baumannii ATCC 19606 (CO-ADD:GN_034); MIC in CAMBH media using NBS plates, by Resazurin F(560/590). The following applies: Concentration 20 uM, ASSAY_TEST Inhibition of Bacterial Growth, detection method Resazurin, Fluorescence (ex560/em590), MEDIA CAMHB, plate type 384well, CORNING #3640, time 18 hr. The format is functional.

The test system of assay [3] is Escherichia coli. The assay is described as follows: Antibacterial activity against Escherichia coli ATCC 25922 (CO-ADD:GN_001); MIC in CAMBH media using NBS plates, by Resazurin F(560/590). The format is functional. The settings on record: Concentration 20 uM, ASSAY_TEST Inhibition of Bacterial Growth, detection method Resazurin, Fluorescence (ex560/em590), MEDIA CAMHB, plate type 384well, CORNING #3640, time 18 hr.

The test system of assay [4] is Klebsiella pneumoniae. The settings on record: Concentration 20 uM; ASSAY_TEST Inhibition of Bacterial Growth; detection method Absorption (OD600); MEDIA CAMHB; plate type 384well; NBS; CORNING #3640; time 18 hr.
The test system of assay [5] is Candida albicans. The settings on record: 20 µM.
For assay [6], the system named is Cryptococcus neoformans. The following applies: Concentration 20 uM; ASSAY_TEST Inhibition of Fungal Growth; detection method Resazurin; Absorption (OD600-OD570); plate type 384well; NBS; CORNING #3640.

A word on the Inhibition: it is the change of the read-out against control, counted positive when it falls. Regarding `CCC(CO)Nc1nc2ccc(Cl)cc2c2ccccc12` (stereo not given), the Inhibition in assay [1] is 32.89%; in assay [2], 5.43%; in assay [3] it was 4.69%; in assay [4], 20.8%; in assay [5] it was 4.64%; in assay [6] it was -2%.
Regarding `NC(=S)N/N=C/c1cc(-c2cccc(N)c2)ccn1`, the Inhibition was -5.52% in assay [1]; 27.53% in assay [2]; 11.56% in assay [3]; 45.35% in assay [4]; 1.87% in assay [5]; -12.06% in assay [6].
For the compound `O=C1CSC(=S)N1/N=C/c1c[nH]c2ccc(Br)cc12`, the Inhibition was -3.88% in assay [1]; 11.83% in assay [2]; 4.81% in assay [3]; 26.71% in assay [4]; 19.6% in assay [5]; -14.16% in assay [6].
Consider `CC(O)c1nc2c(c(=O)n(C)c(=O)n2C)n1C` (stereo not given), for which the Inhibition in assay [1] was -5.57%; in assay [2] it was -6.98%; in assay [3], 6.75%; in assay [4], 7.56%; in assay [5], -1.01%; in assay [6], -6.24%.
For the compound `O=C(O)/C=C\c1cc2c(cc1[N+](=O)[O-])OCO2`, the Inhibition in assay [1] is 16.17%; in assay [2], -13.7%; in assay [3] it was 7.39%; in assay [4] it was 10.81%; in assay [5] it was 3.76%; in assay [6], -6.94%.
With `COc1cccc2nc3cc(C)c(C)cc3nc12`, the Inhibition in assay [1] is 20.84%; in assay [2], 3.71%; in assay [3], 12.65%; in assay [4] it was 1.37%; in assay [5], 1.48%; in assay [6] it was -8.3%.
Take `Sc1nccn1-c1ccccc1Cl`: the Inhibition in assay [1] is 5.33%; in assay [2], 14.25%; in assay [3] it was -3.3%; in assay [4], 6.92%; in assay [5], 3.82%; in assay [6], -5.04%.
In the case of `Oc1ccc(/N=N/c2nccs2)c(O)c1`, the Inhibition in assay [1] was -2.42%; in assay [2], 12.54%; in assay [3], -3.78%; in assay [4] it was 17.07%; in assay [5], 29.2%; in assay [6] it was 2.7%.
Turning to `CCCN(CCC)CC(=O)N1CC(=O)Nc2ccccc21`, the Inhibition was -18.07% in assay [1]; -3.41% in assay [2]; -10.49% in assay [3]; 8.75% in assay [4]; 3.75% in assay [5]; -3.68% in assay [6].
Take `Clc1nnc2c3ccccc3ccn12`: the Inhibition in assay [1] was -3.22%; in assay [2], 2.03%; in assay [3], 3.3%; in assay [4], 8.71%; in assay [5], 1.01%; in assay [6], -9.43%.
Turning to `Cc1nc2c(O)cccc2cc1CO`, the Inhibition in assay [1] was 12.47%; in assay [2], -18.52%; in assay [3], 6.1%; in assay [4], 7.86%; in assay [5], -0.94%; in assay [6], -5.84%.
Turning to `O=C1c2cccc(Oc3ccccc3)c2C(=O)c2cccc(Oc3ccccc3)c21`, the Inhibition is 12.36% in assay [1]; 6.18% in assay [2]; -1.53% in assay [3]; 10.6% in assay [4]; 2.19% in assay [5]; -5.27% in assay [6].
For `Oc1nc2[nH]c(Cl)nc(Cl)c-2n1`, the Inhibition in assay [1] was 12.09%; in assay [2], -10.58%; in assay [3], 13.78%; in assay [4], 9.63%; in assay [5], -2.33%; in assay [6] it was -19.04%.
As to `CC(NC(=O)c1ccc(Cl)c(Cl)c1)c1ccc(-c2ccccc2)cc1` (stereo not given), the Inhibition in assay [1] is 12.08%; in assay [2], 7.23%; in assay [3] it was 12.06%; in assay [4] it was 14.03%; in assay [5], -5.14%; in assay [6] it was -10.74%.
In the case of `CCOc1ccc(NC(=S)NC(=O)c2ccco2)cc1`, the Inhibition is 8.6% in assay [1]; 0.34% in assay [2]; 3.81% in assay [3]; 5.03% in assay [4]; 7.98% in assay [5]; -14.9% in assay [6].
In the case of `COc1cc(CCC(=O)O)on1`, the Inhibition in assay [1] is 9.35%; in assay [2], -6.5%; in assay [3], 10.23%; in assay [4], 8.1%; in assay [5] it was -0.47%; in assay [6] it was -11.79%.
On to `C1CCc2nc3c(nc2C1)CCCC3`, for which the Inhibition was 13.53% in assay [1]; -4.6% in assay [2]; 11.61% in assay [3]; 13.7% in assay [4]; 1.61% in assay [5]; -2.79% in assay [6].
Regarding `COc1cc(C2NC(=O)C(C#N)=C(Nc3cccc(C)c3)S2)ccc1O` (stereo not given), the Inhibition in assay [1] was 16.64%; in assay [2], 5.33%; in assay [3], 14.44%; in assay [4] it was 11.49%; in assay [5] it was 1.94%; in assay [6], -8.18%.
In the case of `N#C/N=C/N1CC=C(c2ccc(Cl)cc2)CC1`, the Inhibition in assay [1] is 11.33%; in assay [2], 10.12%; in assay [3] it was 1.23%; in assay [4], 20.23%; in assay [5] it was 8.73%; in assay [6], -3.92%.
In the case of `COC1C(=O)CCC2(CO2)C1(O)C1(C)OC1CC=C(C)C` (stereo not given), the Inhibition in assay [1] is -15.99%; in assay [2] it was -18.89%; in assay [3], 14.59%; in assay [4], 5.17%; in assay [5], 9.99%; in assay [6] it was -9.09%.
For the compound `O=c1cc(-c2cccnc2)oc2c1ccc1ccccc12`, the Inhibition is 20.75% in assay [1]; -10.07% in assay [2]; 18.5% in assay [3]; -1.55% in assay [4]; 29.4% in assay [5]; -11.93% in assay [6].
On to `O=C1c2ccccc2NC(c2cc(Cl)cc(Cl)c2O)N1CCc1ccccn1` (stereo not given), for which the Inhibition was 27.48% in assay [1]; -1.5% in assay [2]; 9.13% in assay [3]; 12.19% in assay [4]; 2.81% in assay [5]; -0.4% in assay [6].
Consider `Oc1ccc(N/C(S)=N/c2ccccc2)cc1`, for which the Inhibition in assay [1] is -2.99%; in assay [2] it was 11.99%; in assay [3] it was -4.05%; in assay [4], 4.37%; in assay [5], 4.77%; in assay [6], 2.65%.
With `CSc1ccc2c(c1)C(N1CCN(C)CC1)Cc1ccccc1S2.O=C(O)/C=C\C(=O)O` (stereo not given), the Inhibition in assay [1] was -0.23%; in assay [2], -8.02%; in assay [3] it was 11.6%; in assay [4], 5.53%; in assay [5] it was 2.59%; in assay [6], -7.96%.
With `Cc1c(Cl)cccc1NC(=O)CC1Sc2ccccc2NC1=O` (stereo not given), the Inhibition in assay [1] was 7.76%; in assay [2], 13.12%; in assay [3], -17.77%; in assay [4], 3.05%; in assay [5] it was 8.03%; in assay [6], 45.43%.
